# Test results taken from publication PMC9838217, “Structure of SALL4 zinc finger domain reveals link between AT-rich DNA binding and Okihiro syndrome”.
# Changes are numbered by the printed parent chain.
# Key:
# [1] = biological target: T1, SALL4 ZFC4 R900W (HT-SELEX) (Mus musculus, UniProt Q8BX22 870-940, R900W); experiment: HT-SELEX; high values mean tight binding; conditions: protein: recombinant; vector His6-GST; dsDNA, one strand shown
# T1 sequence: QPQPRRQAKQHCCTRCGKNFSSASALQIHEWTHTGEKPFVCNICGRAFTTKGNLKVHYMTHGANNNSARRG
# In short: (§1)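 Each canonical k-mer's binding signal is its read fraction expressed as fold change over the initial random library. Reads came from MiSeq sequencing, scanned for 6-mers, after up to 6 triplicate cycles in which purified recombinant mouse SALL4 zinc finger cluster 4 (residues 870–940, 1 µg) bound library DNA (1.5 µg first cycle, 200 ng later) in 100 µl of 10 mM Tris–HCl pH 7.5, 50 mM NaCl, poly(dI-dC), DTT for 10 min at room temperature. Complexes were then Ni2+ bead-captured, washed, PCR-amplified and reselected.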
# [2] = biological target: T2, SALL4 ZFC4 G921D (HT-SELEX) (Mus musculus, UniProt Q8BX22 870-940, G921D); experiment: HT-SELEX; high values mean tight binding; conditions: protein: recombinant; vector His6-GST; dsDNA, one strand shown
# T2 sequence: T1 sequence with W31R, G52D
# In short: as §1
Sequence,binding signal [1],binding signal [2]
CGATCG,0.329 ± 0.0324 fold-change vs cycle 0,0.53 ± 0.115 fold-change vs cycle 0
GCACGA,0.281 ± 0.0197 fold-change vs cycle 0,0.432 ± 0.0801 fold-change vs cycle 0
ACCGGC,0.106 ± 0.00697 fold-change vs cycle 0,0.227 ± 0.0683 fold-change vs cycle 0
GCCCGA,0.125 ± 0.0121 fold-change vs cycle 0,0.243 ± 0.0758 fold-change vs cycle 0
ACGCTG,0.298 ± 0.0226 fold-change vs cycle 0,0.41 ± 0.058 fold-change vs cycle 0
CCGGCC,0.0476 ± 0.00257 fold-change vs cycle 0,0.135 ± 0.0646 fold-change vs cycle 0
CGCTTC,0.316 ± 0.00396 fold-change vs cycle 0,0.452 ± 0.0563 fold-change vs cycle 0
CCCAGG,0.297 ± 0.008 fold-change vs cycle 0,0.401 ± 0.05 fold-change vs cycle 0
CGCAAG,0.289 ± 0.0102 fold-change vs cycle 0,0.411 ± 0.0549 fold-change vs cycle 0
GGCAGA,0.306 ± 0.0166 fold-change vs cycle 0,0.438 ± 0.0703 fold-change vs cycle 0
GGCCGA,0.0868 ± 0.00648 fold-change vs cycle 0,0.196 ± 0.0603 fold-change vs cycle 0
ACGCCT,0.304 ± 0.0301 fold-change vs cycle 0,0.443 ± 0.0612 fold-change vs cycle 0
GGTCGA,0.33 ± 0.0136 fold-change vs cycle 0,0.48 ± 0.0759 fold-change vs cycle 0
GGCACA,0.256 ± 0.0249 fold-change vs cycle 0,0.414 ± 0.0716 fold-change vs cycle 0
GCGCCA,0.0557 ± 0.0063 fold-change vs cycle 0,0.143 ± 0.0639 fold-change vs cycle 0
CCAGCA,0.359 ± 0.0242 fold-change vs cycle 0,0.477 ± 0.0744 fold-change vs cycle 0
CCACGG,0.219 ± 0.0185 fold-change vs cycle 0,0.334 ± 0.0695 fold-change vs cycle 0
ACCGCT,0.31 ± 0.02 fold-change vs cycle 0,0.44 ± 0.0953 fold-change vs cycle 0
AGCGTG,0.35 ± 0.0043 fold-change vs cycle 0,0.476 ± 0.0501 fold-change vs cycle 0
GCGGAC,0.125 ± 0.0161 fold-change vs cycle 0,0.239 ± 0.0553 fold-change vs cycle 0
AGGGGC,0.195 ± 0.00634 fold-change vs cycle 0,0.332 ± 0.0629 fold-change vs cycle 0
